HCMV inh: qHTS Assay for inhibitors of the human cytomegalovirus (HCMV) | AID 1259415, 2018 | 410,000 tested, 4.5% active | HFF cells, HCMV-luciferase reporter, 72 h; stronger effect = lower value | activity change, negative = inhibition, % at 57.5 µM; in the data active means activity change below about -60%; inconclusive means no clear call, values can overlap the other calls; inactive means above about -39%
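Luciferase read-out from HCMV-luciferase-infected HFFs (MOI 1 PFU/cell) 72 h post infection at 37C; compounds added after 16 h cell attachment; activity normalized between buffer-only basal and Salinomycin (10uM) inhibitor controls.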
FMDV inh: High Throughput Screening for Foot and Mouth Disease Virus Antivirals | FMDV antiviral cell-based qHTS | Potency, µM (top dose mostly 57.9 µM), hits mostly inhibitors | AID 1159524, 2015 | 410,000 tested, 1.2% active; calls by dose curve; tested in HEK293T cells; further: read-out not given here; nearly all actives have a fitted effect of over 45% in size
HCV inhibitor: qHTS Assay for Inhibitors of Hepatitis C Virus (HCV); AID 651820, 2012; Potency, µM (series often up to 41.8 µM), actives largely listed as inhibitors; Huh7.5.1 HCVcc-Cre infection, luciferase reporter, 44 h; 340,000 tested, 3.4% active; active means well fitted inhibition curve with a large enough effect; inconclusive means small, poorly fitted or top-dose-only effect, or another doubt; inactive means no such curve, though single readings can be large or run the other way
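Cells seeded at 1,000/well and cultured 4 h, then compounds added followed by HCVcc-Cre virus (~0.5 moi). After 44 h further culture, luciferase substrate was added, plates held 15 min at room temperature, and luminescence read for 15 sec.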
VACV Venus inh: qHTS for Stage-Specific Inhibitors of Vaccinia Orthopoxvirus: Venus Reporter Primary qHTS; AID 720580, 2013; Vaccinia virus Venus reporter expression, fluorescence; 330,000 tested, 0.46% active; Potency, µM (highest dose often 36.5 µM), usual class: inhibitors; calls by dose curve; tested in A549 cells; further: nearly all actives have a fitted effect of over 30% in size
VACV mCherry inh: qHTS for Stage-Specific Inhibitors of Vaccinia Orthopoxvirus: mCherry Reporter Primary qHTS | Vaccinia virus mCherry reporter infection, fluorescence | Potency, µM (top dose mostly 36.5 µM), usual class: inhibitors | 310,000 tested, 0.63% active; calls by dose curve; tested in A549 cells; further: nearly all actives have a fitted effect of over 35% in size
Each line names hits and unclear results; the compound was inactive in the other large screens. In the library only some 7.3% were active in any assay of this set; here they are far more common.

CCOc1ccc(/C=C/C2=CC(C)(C)NC(=S)N2)cc1	HCMV inh -93.8, HCV inhibitor inconclusive, VACV Venus inh inconclusive, VACV mCherry inh inconclusive
C/C(=N/NS(=O)(=O)c1ccc(CC(C)C)cc1)c1ccncc1	HCMV inh -66.1, HCV inhibitor inconclusive (no result: VACV Venus inh, VACV mCherry inh)
Cc1cc2c(C(C)C)c(O)c(O)c(C=O)c2c(O)c1-c1c(C)cc2c(C(C)C)c(O)c(O)c(C=O)c2c1O	FMDV inh inconclusive, HCV inhibitor inconclusive, VACV Venus inh 4µM, VACV mCherry inh 4.5µM (no result: HCMV inh)
NCCCn1c(C(=O)c2cc(Cl)c(N)c(Cl)c2)c2ccc([N+](=O)[O-])cc2[n+]1[O-]	HCMV inh -67, HCV inhibitor inconclusive, VACV Venus inh 13µM, VACV mCherry inh inconclusive
COc1cc(-c2nc(-c3ccccc3)c(-c3cccs3)[nH]2)cc(OC)c1O	FMDV inh inconclusive, HCV inhibitor 10µM (no result: VACV Venus inh, VACV mCherry inh)
CSc1ccccc1NC(=S)NCc1ccc(Cl)cc1	none (no result: VACV Venus inh, VACV mCherry inh)
CCN(CC)C(=O)CSC(Nc1ccc(F)cc1)=C(C#N)C#N	FMDV inh inconclusive
COc1ccc(S(=O)(=O)Nc2nc3ccccc3nc2NCC2CCCO2)cc1 (stereo not drawn)	none
Cn1nc(C2CC2)cc1NC(=O)C1(C)CCN1C(=O)CC(c1ccccc1)c1ccccc1 (stereo not drawn)	HCMV inh inconclusive (no result: HCV inhibitor)
Cc1noc(C)c1S(=O)(=O)N(C)C[C@H]1Oc2ccc(NS(=O)(=O)c3cn(C)cn3)cc2C(=O)N([C@H](C)CO)C[C@@H]1C	HCV inhibitor 3.5µM
COc1ccccc1-c1noc(-c2ccc(N3CCC(C)CC3)c([N+](=O)[O-])c2)n1	none (no result: HCV inhibitor)
Cc1ccccc1CSc1nc2cccnc2n1Cc1ccc(C(=O)NCCc2cccs2)cc1	none (no result: HCV inhibitor)
CC[n+]1c(/C=C/N(C)c2ccccc2)oc2ccc(F)cc21	HCMV inh -85, HCV inhibitor inconclusive
Cc1cc(S(=O)(=O)NCCCN2CCOCC2)c(C)cc1Cl	none
Cc1ccc(OCC(=O)NC2CC(C)(C)NC(C)(C)C2)c(C)c1	none
CCOc1ccc(NC(=O)C2CCCN(S(=O)(=O)c3ccc4c(c3)C(C)(C)C(=O)N4C)C2)cc1 (stereo not drawn)	none (no result: FMDV inh, HCV inhibitor, VACV Venus inh, VACV mCherry inh)
O=S(=O)(NCc1nc2cccnc2n1Cc1ccc(F)cc1)c1ccc2c(c1)CCCC2	none (no result: HCV inhibitor)
Nc1cc2[nH]c(=O)c3ccccc3c2cc1Br	HCV inhibitor inconclusive
c1ccc(-c2csc3ncnc(NCc4ccccn4)c23)cc1	HCMV inh -89, FMDV inh 16µM, HCV inhibitor 10µM (no result: VACV Venus inh, VACV mCherry inh)
Cc1ccc(CSC(Nc2ccc(F)cc2)=C(C#N)C#N)cc1	HCMV inh -100.1, HCV inhibitor 8.91µM, VACV Venus inh inconclusive
COc1cc(SC)ccc1C(=O)N1CCN(c2ccccc2)CC1	none
O=C1c2cccc3c(N4CCCCC4)ccc(c23)C(=O)N1c1ccccn1	none (no result: VACV mCherry inh)
COc1cc(C2C3=C(COC3=O)Oc3cc4c(cc32)OCO4)cc(OC)c1OC (stereo not drawn)	HCMV inh -84.2, HCV inhibitor inconclusive, VACV Venus inh inconclusive, VACV mCherry inh inconclusive
Cc1ccc(Cl)cc1N(C)C(=O)c1cnc(N2CCOCC2)c2ccccc12	none (no result: HCV inhibitor)
CCCc1[nH]nc2c1C(/C(C)=C/c1ccccc1)C(C#N)=C(N)O2 (stereo not drawn)	HCMV inh -83 (no result: FMDV inh)
CCNC(=O)C1(C)CCCN(C(=O)c2cc(-c3ccccc3)cs2)C1 (stereo not drawn)	none (no result: HCV inhibitor)
CCOC(=O)c1nn(-c2ccccc2)c(=O)cc1OCC(=O)Nc1ccccc1OCC	none
NC(=O)COc1ccc(/C=N\NC(=O)CC(=O)NCCc2ccccc2)cc1	HCMV inh inconclusive
Fc1ccc(NC(=S)Nc2nccs2)cc1	HCMV inh -115, HCV inhibitor inconclusive (no result: VACV Venus inh, VACV mCherry inh)
O=C(/C=C/c1ccccc1Cl)OCC(=O)c1ccc[nH]1	none (no result: VACV Venus inh, VACV mCherry inh)
CCSCCc1nnc(NC(=O)Nc2cccc(C(F)(F)F)c2)s1	HCMV inh -83, FMDV inh inconclusive, HCV inhibitor 3.5µM (no result: VACV Venus inh, VACV mCherry inh)
CCOc1cccc(/C=C/c2ccc3cccc(O)c3n2)c1OC	HCMV inh -93, HCV inhibitor inconclusive, VACV mCherry inh inconclusive
COc1ccc(CCNC(=O)C(=O)NCC2OCCN2S(=O)(=O)c2ccc(Cl)cc2)cc1OC (stereo not drawn)	FMDV inh inconclusive, HCV inhibitor 8.91µM
Oc1c(Cl)cc(Cl)cc1/C=N/Nc1ncc(Br)cn1	HCMV inh -94, HCV inhibitor 2.2µM, VACV Venus inh inconclusive, VACV mCherry inh 1.6µM
Cc1cc(C)nc(N2CCN(C(=O)c3ccc(S(=O)(=O)N4CCCCCC4)cc3)CC2)n1	FMDV inh inconclusive, HCV inhibitor 11µM
O=C(Nc1ccc(Cl)cc1)Nc1ccc(Cl)c(Cl)c1	HCMV inh -98.4, HCV inhibitor inconclusive, VACV Venus inh 11.2µM, VACV mCherry inh 12.6µM
CCOC(=O)C1(Cc2ccccc2)CCN(Cc2cn(CC(=O)OC)c3ccccc23)CC1	HCMV inh inconclusive
O=C(CNC(=O)c1ccccc1Br)N/N=C/c1cc(Br)ccc1O	HCV inhibitor inconclusive (no result: VACV Venus inh, VACV mCherry inh)
COc1ccc(CN(C)c2ccc(S(=O)(=O)N3CCN(C)CC3)cc2[N+](=O)[O-])cc1OC	HCMV inh -85.9, FMDV inh inconclusive, HCV inhibitor 0.562µM
C[C@@H]1CN([C@H](C)CO)C(=O)c2cc(NC(=O)Cc3ccccc3)ccc2O[C@H]1CN(C)Cc1ccc(Oc2ccccc2)cc1	HCV inhibitor 11µM, VACV Venus inh inconclusive, VACV mCherry inh inconclusive
Cc1ccc(-c2cc(N)n(Cc3ccc(Cl)cc3)n2)cc1	HCV inhibitor 10µM, VACV Venus inh inconclusive (no result: VACV mCherry inh)
O=[N+]([O-])c1ccc2nc(-c3ccc(Cl)cc3)[nH]c2c1	HCMV inh -61.7 (no result: VACV Venus inh, VACV mCherry inh)
COc1ccc(NC(=O)c2cc3c(-c4ccccc4F)nn(C)c3s2)c(OC)c1	none (no result: HCV inhibitor)
O=C(c1sc2ccccc2c1Cl)N1CCN(c2ncccn2)CC1	HCMV inh -63, FMDV inh inconclusive (no result: VACV Venus inh, VACV mCherry inh)
Cc1ccccc1/C=N/Nc1nc2ccccc2[nH]1	VACV mCherry inh inconclusive
Cc1ccccc1-c1nn(-c2ccc(F)cc2F)cc1CNCCCN(C)C	HCMV inh inconclusive, HCV inhibitor 3.2µM
COc1ccc(NC(=O)CSc2nnc3ccc(-c4ccncc4)nn23)cc1	HCMV inh -71.2
COc1ccc(N2CCC[C@@H]2/C=C/C(=O)OCc2ccccc2)cc1	none (no result: FMDV inh, HCV inhibitor, VACV Venus inh, VACV mCherry inh)
C=C1C(=O)OC2C=C(C)CCC=C(C)CCC12 (stereo not drawn)	none (no result: HCMV inh, HCV inhibitor, VACV Venus inh, VACV mCherry inh)
CCOc1ccc(-n2c(SCc3cc(=O)oc4cc(C)c(C(C)C)cc34)nnc2-c2cccnc2)cc1	HCMV inh -80, HCV inhibitor inconclusive
